Compounds with a hit are over-represented: about 8.9% of the library has one in this group of screens.
SW480 rereplic – DNA re-replication induction in SW480 cells; SW480 DNA re-replication, Hoechst DNA content imaging, 48 h; Potency, µM (highest dose often 46.1 µM), inactives show at the top dose re-replication activation, actives largely listed as activators; 340,000 compounds, 1.8% hits; AID 624297; note: potency is the fitted concentration of half-maximal effect; % of control where 0% means no effect; nearly all actives have a fitted effect of over 55% in size
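Image-based DNA-content assay: after two days of treatment, nuclei were labelled with the DNA dye Hoechst and imaged, and hits were compounds raising the count of nuclei showing high fluorescence intensity.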
KB-3-1 tox – KB-3-1 parental cell cytotoxicity | KB-3-1 viability, CellTiter-Glo ATP luminescence, 72 h | 400,000 compounds, 1.4% hits | AID 1347075 | Potency, µM (highest dose often 46.1 µM), actives largely listed as cytotoxic; note: potency is the fitted concentration of half-maximal effect; % is set by controls: 0 for no effect and ±100 for the full control effect; nearly all actives have a fitted effect of over 60% in size
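Here the drug-naive KB-3-1 line serves as comparator for MDR sub-line selectivity; cells received compound titrations, 72 h at 37 °C, then CellTiter-Glo readout.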
DRD3 agonist – agonists of human D3 dopamine receptor | 410,000 compounds, 0.58% hits | AID 652048 | D3R DiscoveRx beta-arrestin cells, luminescence, 90 min | max activation, %; in the data active = max activation above about 30%; note: 0% is about no effect
Target sequence (P35462 whole entry, looked up): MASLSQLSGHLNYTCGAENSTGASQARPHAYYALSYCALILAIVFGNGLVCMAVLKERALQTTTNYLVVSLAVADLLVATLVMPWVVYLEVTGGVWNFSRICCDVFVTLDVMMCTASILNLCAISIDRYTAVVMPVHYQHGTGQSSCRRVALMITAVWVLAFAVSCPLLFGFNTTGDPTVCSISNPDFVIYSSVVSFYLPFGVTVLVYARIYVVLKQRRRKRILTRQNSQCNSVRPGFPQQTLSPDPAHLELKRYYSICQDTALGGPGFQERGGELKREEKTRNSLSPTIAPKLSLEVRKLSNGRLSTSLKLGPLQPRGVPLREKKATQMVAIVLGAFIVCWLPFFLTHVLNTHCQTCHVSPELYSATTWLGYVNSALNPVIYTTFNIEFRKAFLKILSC
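Agonist-mode cell screen: cells plated at 1500/well and incubated overnight at 37 °C, then exposed to library compounds for 90 min at 37 °C. Detection reagent was added for 30–60 min at room temperature, and luminescence was read.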
KB-V1 cytotox – KB-V1 MDR subline cytotoxicity; 400,000 compounds, 3.4% hits; KB-V1 MDR cells viability, CellTiter-Glo, 72 h; AID 1347076; Potency, µM (titrated, usually from 46.1 µM), usual class: cytotoxic; note: potency is the fitted concentration of half-maximal effect; % is set by controls: 0 for no effect and ±100 for the full control effect; nearly all actives have a fitted effect of over 60% in size
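Drug-selected KB-V1 cells, grown in DMEM lacking phenol red with 10% FBS, receive compound titrations; after three days at 37 degrees C, surviving cell ATP is quantified by CellTiter-Glo luminescence and responses normalized and curve-fitted.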
D3 antag – blocks the human D3 dopamine receptor | D3R cells, DiscoveRx beta-arrestin luminescence, antagonist mode; active compounds read low | P35462 | max response, negative = inhibition, % | 360,000 compounds, 2.5% hits; in the data active = max response below about -50%; inconclusive = no clear call, values can overlap the other calls; note: % is set by controls: 0 for no effect and ±100 for the full control effect
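Cells plated overnight at 1500 cells/well, then exposed to library compounds with dopamine controls for 90 minutes at 37 degrees C. DiscoveRx reagent added for 30–60 minutes at room temperature; luminescence read, quantitative HTS format.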
MCF10A rereplic – induces DNA re-replication in MCF 10a normal breast cells | AID 624296 | MCF 10A DNA re-replication, Hoechst nuclear intensity, 48 h | Potency, µM (highest dose often 46.1 µM), for inactives: top-dose activity, positive = re-replication, most hits filed as activators | 350,000 compounds, 2.9% hits; note: potency is the fitted concentration of half-maximal effect; % of control where 0% means no effect; nearly all actives have a fitted effect of over 50% in size
Numbers without * were called inactive; i = inactive; ? = inconclusive; · = no result shown; ! = a repeat was not active. Unless noted, calls come from the whole dose curve; as a rule, active = well fitted curve in the direction sought with a large enough effect; inconclusive = small, poorly fitted or top-dose-only effect, or another doubt; inactive = no such curve, though single readings can be large; an effect the other way counts as inactive or inconclusive.

SMILES | SW480 rereplic | KB-3-1 tox | DRD3 agonist | KB-V1 cytotox | D3 antag | MCF10A rereplic
CC(C)Oc1ccc(CNS(=O)(=O)c2ccc(-c3cc(C(F)(F)F)on3)s2)cc1 | · | · | -28 | · | · | ·
O=C(N/N=C/c1cc([N+](=O)[O-])ccc1O)C12CC3CC(CC(C3)C1)C2 | ? | ? | -28 | i | -93* | 7.3µM*
O=C(O)c1ccc(CN2C(=O)c3cccc4c([N+](=O)[O-])ccc(c34)C2=O)cc1 | 5.8µM* | ? | 2 | ? | -29 | 5.8µM*
O=C(c1cnc2cc(-c3ccccc3)nn2c1)c1cc([N+](=O)[O-])ccc1O | · | ? | -12 | i | · | ·
COc1ccc([N+](=O)[O-])cc1NCc1ccccc1C | ? | i | 1 | i | 0 | 5.8µM*
COc1cc(CNc2ccc(C)c(C)c2)cc(OC)c1OC | 8.2µM* | i | -5 | ? | -25 | 16µM*
Cc1c(Nc2nc(-c3cccc([N+](=O)[O-])c3)cs2)c(=O)n(-c2ccccc2)n1C | ? | i | -7 | i | -3 | 2%
COc1ccnc(Oc2ccccc2)c1C(=O)N/C=N/OCc1ccc(F)cc1Cl | -2% | ? | 46* | i | 5 | ?
CCCCNc1c(-c2cccc(SC3CCCCC3)c2)nc2ccc(Cl)cn12 | -4% | ? | 69*! | ? | 88 | 26µM*
Cc1cc2c(cc1S(=O)(=O)CCC(=O)N1CCC(C)CC1)OCC(=O)N2 | · | i | 6 | i | · | ·
COc1ccc(-c2cc(C(C)=O)c(C)n2CCC(=O)Nc2ccc(C)c(Cl)c2)cc1 | · | i | 1 | i | · | ·
NC(=O)C1CCN(C(=O)c2ccc(NC(=O)c3nsc4ccccc34)cc2)CC1 | · | i | 5 | i | · | ·
CC1=C(C(=O)Nc2ccccc2C)C(c2ccc[nH]2)n2ncnc2N1 (stereo not drawn) | · | · | -9 | · | · | ·
Nc1ncnc2c1ncn2[C@@H]1O[C@H](CCC(=O)NCc2ccccc2)[C@@H](O)[C@H]1O | · | i | -10 | i | -93* | ·
CSc1cccc(NC(=S)N2CCCN(Cc3cccc(Cl)c3)C2)c1 | ? | i | -15 | ? | ? | ?
CCN(CC)CCSc1nnc2c3ccccc3n(CCc3ccccc3)c2n1 | -2% | i | -2 | i | -79* | 14%
COc1ccc(OC)c(NC(=O)CN2CCc3ccccc3C2)c1 | 7% | i | -16 | i | -10 | 1%
N#Cc1ccc(NC2c3ccccc3CC2O)cc1 (stereo not drawn) | -2% | ? | 1 | 18µM* | 8 | 3%
COCCOC(=O)c1[nH]c2c(c1C)C(=O)CC(c1cc(OC)ccc1OC)C2 (stereo not drawn) | 13µM* | 8.2µM* | -9 | ? | -24 | ?
O=C(CCN1CCOCC1)c1ccc(N2CCCCC2)cc1 | 18% | ? | -50 | i | -76* | ?
CCOC(=O)c1ccccc1NC(=O)N1CC(C)Oc2ccc(C)cc21 (stereo not drawn) | · | · | 0 | · | · | ·
CC(OC(=O)/C=C/c1ccco1)C(=O)Nc1cccc([N+](=O)[O-])c1 (stereo not drawn) | ? | ? | 4 | 18µM* | 9 | 6%
O=C(OCCN1C(=O)c2cccc3c(N4CCOCC4)ccc(c23)C1=O)c1ccccc1Cl | ? | ? | 23 | i | -2 | 1%
CC(C(=O)NC(C)(C)C)N(C(=O)CS(=O)CC(=O)Nc1ccc(F)cc1)C1CCCC1 (stereo not drawn) | -7% | i | 37* | i | 11 | -4%
Cc1c(Cl)cccc1NC(=O)c1cc2nc(-c3ccc4c(c3)OCO4)cc(C(F)(F)F)n2n1 | · | · | 9 | · | · | ·
COc1cccc(-n2nnc3c(=O)n(Cc4ccccc4Cl)cnc32)c1 | -7% | i | 2 | 18µM* | -19 | -2%
Cc1ccc(C(=O)c2coc3ccc(OCC(=O)O)cc23)cc1 | -8% | i | -5 | i | -61* | 1%
Cc1ccc(-c2noc(CCC(=O)N3CCCc4ccccc43)n2)cc1 | -3% | i | -8 | 23µM* | 4 | 14%
